Assay [1] deals with Wnt5a (protein binding on small-molecule microarray). As to the kind of experiment: small molecules binding Wnt5a protein – biophysical, small-molecule microarray, 635/667 nm fluorescence, primary screen (AID 1142).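 Further: fluorescence read at 667 nm with signal to noise per printed feature.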 Particulars: 635 nm fluorescence, higher = more signal.
The nature of assay [2]: ATP-based viability of Huh7 replicon cells – cell-based, CellTiter-Glo luminescence, basal, 48 h, cytotoxicity control for HCV replication inhibitor project, primary screen (AID 1143).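 Further: Huh7 hepatoma cells carrying a hepatitis C replication reporter with no stimulus; test concentration not given here.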 Particulars: higher = more signal, called active from +8 up or from −8 down.
Assay [3] is described as follows: Pseudomonas biofilm growth suppression – PAO1 strain, BacTiter-Glo luminescence, LB-PBS, primary screen (AID 1144). Particulars: P. aeruginosa PAO1 biofilm, 12 h, higher = more signal.
A short description of assay [4]: basal CRE-LacZ reporter activity in PC12 – cell-based, unstimulated, primary screen (AID 1145). Particulars: no forskolin, luminescence, 4.5 h, higher = more signal, called active from +8 up or from −8 down.
The nature of assay [5]: forskolin-driven CRE-LacZ activity in PC12 – cell-based, CRE-LacZ reporter, forskolin-stimulated, primary screen (AID 1146).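 Further: PC12 cells with 6xCRE LacZ reporter stimulated by forskolin 10 µM; beta-galactosidase reporter signal reflecting CREB driven transcription.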 Particulars: luminescence, 4.5 h, higher = more signal, called active from +8 up or from −8 down.
Assay [6] addresses Streptavidin (Streptomyces avidinii) (UniProt P22629). As to the kind of experiment: compounds binding control protein streptavidin – biophysical, small-molecule microarray, 635/667 nm fluorescence, artefact control for SMM compound annotation, primary screen (AID 1147).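 Further: signal reflects streptavidin binding to arrayed compounds as a control protein.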 Particulars: higher = more signal.
Assay [7] is described as follows: probe aInhba binding on compound microarray – biochemical, small-molecule microarray, 635/667 nm fluorescence, primary screen (AID 1148).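 Further: score merges 667nm spot fluorescence with signal-to-noise for antibody binding to printed compounds.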 Particulars: higher = more signal.
In assay [8] the target is Torsin-1A (Homo sapiens) (UniProt O14656). Kind of assay: TOR1A wild-type binding on microarray – cell lysate, small-molecule microarray, lysate, 635/667 nm, primary screen (AID 1149). Particulars: COS7 hTOR1A-WT lysate, 635 nm fluorescence, higher = more signal.
Chain of Torsin-1A (Homo sapiens) (O14656 whole entry, looked up): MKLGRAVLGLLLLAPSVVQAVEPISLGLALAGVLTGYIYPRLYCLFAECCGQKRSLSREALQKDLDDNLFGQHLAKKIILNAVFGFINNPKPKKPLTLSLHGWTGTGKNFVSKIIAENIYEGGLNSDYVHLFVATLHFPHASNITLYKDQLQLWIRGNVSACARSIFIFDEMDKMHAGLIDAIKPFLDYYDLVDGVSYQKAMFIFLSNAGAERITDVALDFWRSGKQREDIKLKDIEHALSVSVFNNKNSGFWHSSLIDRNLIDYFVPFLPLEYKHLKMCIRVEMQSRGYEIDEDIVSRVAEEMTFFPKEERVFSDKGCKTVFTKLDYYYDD
Assay [9] has the same target. Kind of assay: torsin A mutant lysate binding on microarrays – cell lysate, small-molecule microarray, COS7 lysate, 635/667 nm fluorescence, primary screen (AID 1150).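 Further: score pools 667 nm emission and signal to noise measuring lysate protein binding.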 Particulars: COS7 hTOR1A mutant lysate, 635 nm fluorescence, higher = more signal.
In assay [10] the test system is Sonic hedgehog protein (Shh). Kind of assay: Sonic hedgehog microarray binding compounds – biochemical, small-molecule microarray, 635/667 nm fluorescence, primary screen (AID 1151).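 Further: Shh protein binding to compounds spotted on small-molecule microarray slides; score combines spot fluorescence intensity with signal-to-noise across triplicate slides.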 Particulars: 635 nm fluorescence, higher = more signal.
Assay [11] is described as follows: optical density shifts of acrAB sulA E. coli – strain DRC41, OD650, 48 h, E. coli filamentation inducer project, primary screen (AID 1152).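 Further: E. coli MC1000 strain DRC41 lacking acrAB efflux pump and sulA.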 Particulars: higher = more signal, called active from +8 up or from −8 down.
The nature of assay [12]: probe aLefty1 binding on compound microarray – biochemical, small-molecule microarray, 635/667 nm fluorescence, primary screen (AID 1153).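 Further: score merges spot fluorescence with signal-to-noise ratio from the scanned slide images.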 Particulars: higher = more signal.
The nature of assay [13]: plasmodial surface anion channel blockers, osmotic lysis – cell-based, P. falciparum Indochina, OD700, 1 h, primary screen (AID 1154). Particulars: P. falciparum Indochina infected RBC osmotic lysis, higher = more signal, called active from +8 up or from −8 down.
Assay [14] is described as follows: plasmodial surface anion channel blockers, osmotic lysis – cell-based, P. falciparum Indochina, OD700, 2 h, primary screen (AID 1155).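 Further: lysis reports solute entry through the parasite surface anion channel PSAC.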 Particulars: P. falciparum Indochina infected erythrocytes, higher = more signal, called active from +8 up or from −8 down.
Assay [15] is described as follows: changes in parasitized red cell lysis, either direction – P. falciparum Indochina, OD700, 3 h, PSAC antagonist project, primary screen (AID 1156). Particulars: P. falciparum-infected erythrocytes, osmotic lysis, higher = more signal, called active from +8 up or from −8 down.
The nature of assay [16]: plasmodial surface anion channel blockers, osmotic lysis – cell-based, P. falciparum Indochina, OD700, 18 h, primary screen (AID 1157). Particulars: P. falciparum Indochina infected erythrocytes, osmotic lysis OD700, 18 h; higher = more signal, called active from +8 up or from −8 down.
Assay [17] in a line: S6 kinase pathway phospho-S6 level changes – cell-based, A549, cytoblot, luminescence, serum-stimulated, primary screen (AID 1158).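 Further: serum-stimulated A549 lung adenocarcinoma cells; signal is phosphorylated S6 detected by cytoblot immunostaining with HRP secondary.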 Particulars: 5 h, higher = more signal.
The target of assay [18] is NADPH oxidase 2 (Homo sapiens) (UniProt P04839). As to the kind of experiment: compounds shifting NOX2 Amplex Red fluorescence – cell-based, HEK293-NOX2, PMA-stimulated, NOX inhibitor project, primary screen (AID 1159). Further: test concentration not given here. Particulars: 45 min, higher = more signal, called active from +8 up or from −8 down.
Chain of NADPH oxidase 2 (Homo sapiens) (P04839 whole entry, looked up): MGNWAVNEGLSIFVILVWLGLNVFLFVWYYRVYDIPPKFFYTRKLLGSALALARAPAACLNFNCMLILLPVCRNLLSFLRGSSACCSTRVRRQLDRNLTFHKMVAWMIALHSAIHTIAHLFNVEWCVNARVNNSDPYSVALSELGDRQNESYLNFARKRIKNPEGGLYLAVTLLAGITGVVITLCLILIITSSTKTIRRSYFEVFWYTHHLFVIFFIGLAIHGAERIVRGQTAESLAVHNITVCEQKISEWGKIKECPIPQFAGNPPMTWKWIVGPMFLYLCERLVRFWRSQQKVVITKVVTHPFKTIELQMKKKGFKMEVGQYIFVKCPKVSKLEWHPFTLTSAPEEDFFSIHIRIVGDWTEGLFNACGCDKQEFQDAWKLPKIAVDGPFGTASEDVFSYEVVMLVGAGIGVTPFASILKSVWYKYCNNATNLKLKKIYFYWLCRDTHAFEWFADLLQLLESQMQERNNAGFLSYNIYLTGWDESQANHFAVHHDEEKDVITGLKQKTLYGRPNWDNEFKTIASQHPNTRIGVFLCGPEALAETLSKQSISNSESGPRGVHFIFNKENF
In assay [19] the target is NADPH oxidase 4 (Homo sapiens) (UniProt Q9NPH5). As to the kind of experiment: compounds shifting NOX4 Amplex Red fluorescence – cell-based, HEK293-NOX4, tetracycline-induced, NOX inhibitor project, primary screen (AID 1160). Particulars: HEK293-NOX4, Amplex Red H2O2 fluorescence, 45 min; higher = more signal, called active from +8 up or from −8 down.
Chain of NADPH oxidase 4 (Homo sapiens) (Q9NPH5 whole entry, looked up): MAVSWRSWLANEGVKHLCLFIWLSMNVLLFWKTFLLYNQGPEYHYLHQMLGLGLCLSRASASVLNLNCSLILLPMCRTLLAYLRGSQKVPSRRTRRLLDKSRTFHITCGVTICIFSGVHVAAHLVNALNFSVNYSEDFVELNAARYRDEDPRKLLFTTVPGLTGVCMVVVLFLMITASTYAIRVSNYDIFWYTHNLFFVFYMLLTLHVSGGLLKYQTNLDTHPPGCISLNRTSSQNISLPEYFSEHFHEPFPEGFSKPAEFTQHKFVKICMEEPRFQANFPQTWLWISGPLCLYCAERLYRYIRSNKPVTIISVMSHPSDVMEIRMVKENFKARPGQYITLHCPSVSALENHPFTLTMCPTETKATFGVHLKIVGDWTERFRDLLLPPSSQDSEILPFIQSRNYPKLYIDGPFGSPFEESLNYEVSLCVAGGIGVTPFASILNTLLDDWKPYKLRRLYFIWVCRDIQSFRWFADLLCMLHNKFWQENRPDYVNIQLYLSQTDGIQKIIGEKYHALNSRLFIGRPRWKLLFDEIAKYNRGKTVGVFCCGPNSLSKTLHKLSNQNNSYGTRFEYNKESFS
Assay [20] deals with NADPH oxidase 5 (Homo sapiens) (UniProt Q96PH1). As to the kind of experiment: compounds shifting NOX5 Amplex Red fluorescence – cell-based, HEK293-NOX5, NOX inhibitor project, primary screen (AID 1161). Particulars: HEK293-NOX5, ionomycin, 45 min, higher = more signal.
Chain of NADPH oxidase 5 (Homo sapiens) (Q96PH1 whole entry, looked up): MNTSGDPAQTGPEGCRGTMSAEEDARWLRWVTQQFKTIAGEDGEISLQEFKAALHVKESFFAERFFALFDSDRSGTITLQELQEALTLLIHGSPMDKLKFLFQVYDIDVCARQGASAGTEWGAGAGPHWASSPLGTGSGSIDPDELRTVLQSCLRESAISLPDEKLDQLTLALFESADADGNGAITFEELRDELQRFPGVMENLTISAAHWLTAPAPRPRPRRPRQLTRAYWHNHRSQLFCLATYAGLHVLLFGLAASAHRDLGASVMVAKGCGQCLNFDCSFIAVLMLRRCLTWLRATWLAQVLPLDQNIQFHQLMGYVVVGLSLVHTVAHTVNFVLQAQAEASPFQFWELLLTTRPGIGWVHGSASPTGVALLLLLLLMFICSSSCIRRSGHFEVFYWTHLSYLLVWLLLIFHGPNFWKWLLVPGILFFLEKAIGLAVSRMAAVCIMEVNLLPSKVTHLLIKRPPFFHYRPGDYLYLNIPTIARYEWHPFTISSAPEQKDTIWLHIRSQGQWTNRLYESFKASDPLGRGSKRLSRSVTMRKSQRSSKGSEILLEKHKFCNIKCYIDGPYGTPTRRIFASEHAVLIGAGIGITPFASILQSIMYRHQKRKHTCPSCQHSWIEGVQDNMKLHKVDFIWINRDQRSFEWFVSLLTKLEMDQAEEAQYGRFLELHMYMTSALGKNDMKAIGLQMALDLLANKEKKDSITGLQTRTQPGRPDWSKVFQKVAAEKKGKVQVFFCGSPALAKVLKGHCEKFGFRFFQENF

Active and inactive are the calls of the source. Unless noted, how the calls were made is not given here.

Chain of Streptavidin (Streptomyces avidinii) (P22629 whole entry, looked up): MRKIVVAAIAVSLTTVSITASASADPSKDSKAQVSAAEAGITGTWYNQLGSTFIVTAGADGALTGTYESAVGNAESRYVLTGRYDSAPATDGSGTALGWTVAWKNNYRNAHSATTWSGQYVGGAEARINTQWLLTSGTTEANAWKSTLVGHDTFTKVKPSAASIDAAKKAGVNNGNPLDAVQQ

As for `C=CCNC(=O)[C@@H]1[C@H]2C(=O)O[C@H](c3ccccc3)[C@H](c3ccccc3)N2[C@H](c2ccc(O)cc2)[C@@]12C(=O)Nc1ccc(C#CCNC(N)=O)cc12`, the composite z-score in [1] was -0.525; in [6] it was -0.325; in assay [7], -0.339; in assay [8], -0.138; in [9], 0.121; in assay [10], 0.316. The compound further had a composite z-score in assay [12] of 0.186. The z-score in [2] was -0.0804 (inactive); in assay [3], -0.233 (inactive); in assay [4], 1.21 (inactive); in assay [5], -0.434 (inactive); in assay [11], -1.29 (inactive); in assay [13], 0.448 (inactive). The z-score in [14] was -0.261 (inactive); in assay [15] it was -0.519 (inactive); in [16], 0.32 (inactive); in assay [17], -0.203; in assay [18] it was 0.334 (inactive); in assay [19], -0.211 (inactive). For the same compound, the z-score in assay [20] came to 0.0297.

With `C=CCOC(=O)[C@H]1[C@@H]2C(=O)O[C@@H](c3ccccc3)[C@@H](c3ccccc3)N2[C@@H](c2ccc(OCCOC(=O)[C@H]3C[C@H]4C(=O)N[C@@H](CCCCNC(C)=O)C(=O)N4[C@H]3c3ccc(O)cc3)cc2)[C@]12C(=O)Nc1ccc(I)cc12`, the composite z-score in assay [1] was 0.413; in assay [6], 0.142; in assay [7], 0.098; in [8] it was 0.807; in [9] it was 1.01; in assay [10], 2.09. In assay [12], this compound showed a composite z-score of 0.204. Moreover, the z-score in assay [2] was -1.48 (inactive); in [3], 0.399 (inactive); in [4], 5.04 (inactive); in assay [5], 6.74 (inactive); in assay [11], -1.8 (inactive); in assay [13], -0.858 (inactive). For the same compound, the z-score in [14] is 0.461 (inactive); in assay [15], 0.675 (inactive); in [16], -0.214 (inactive); in [17] it was -0.635; in assay [18], 1.36 (inactive); in assay [19] it was 0.823 (inactive). For the same compound, the z-score in [20] worked out at 0.935.

In the case of `COC(=O)[C@@]1(Cc2ccc(F)cc2)[C@H]2c3cc(C(=O)N4CCCC4)n(CCCNc4ncc(C(F)(F)F)cc4Cl)c3C[C@H]2CN1C(=O)c1ccccc1`, the composite z-score in assay [1] was -0.026; in assay [6], 0.919; in assay [7] it was 0.656; in assay [8], -0.107; in [9], -0.0136; in [10] it was -0.516. In [12], the composite z-score came to 0.4. Also, the z-score in assay [2] was -1.89 (inactive); in [3] it was -0.0456 (inactive); in [4], 1.74 (inactive); in assay [5], -0.152 (inactive); in [11] it was -2.31 (inactive); in assay [13], 1.58 (inactive). For the same compound, the z-score is 0.852 (inactive) in assay [14]; 1.01 (inactive) in assay [15]; 0.863 (inactive) in [16]; -0.626 in assay [17]; -0.299 (inactive) in [18]; -2.23 (inactive) in assay [19]. Besides, in assay [20], the z-score was -0.307.

Consider `COCCOC(=O)N1C(=O)[C@@]2(c3ccccc31)[C@H](c1ccccc1OCCO)N1[C@H](c3ccccc3)[C@H](c3ccccc3)OC(=O)[C@H]1[C@@H]2C(=O)N1CCN(c2ncccn2)CC1`, for which the composite z-score was -0.0525 in assay [1]; 0.498 in assay [6]; -0.0102 in assay [7]; 0.447 in [8]; 0.489 in [9]; 1.34 in [10]. Also, the composite z-score in [12] was found to be 0.0402. Besides, the z-score in [2] is -2.08 (inactive); in assay [3], 0.235 (inactive); in assay [4] it was -0.0688 (inactive); in assay [5], 3.84 (inactive); in [11], -0.102 (inactive); in [13], 4.19 (inactive). In addition, the z-score in [14] is 2.16 (inactive); in assay [15], 0.98 (inactive); in assay [16] it was 1.49 (inactive); in [17] it was -0.248; in assay [18] it was -0.652 (inactive); in assay [19], -0.44 (inactive). Besides, the z-score in assay [20] was determined as 0.183.
